# TLR9-MyD88 inh: TLR9-MyD88 interaction inhibition. CHO BLA complementation TLR9-MyD88, CCF4 FRET ratio. AID 504734. Q9NR96+Q99836. inhibition, % at 4.98 µM. 340,000 tested, 0.21% active;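 active means inhibition above the mean over all tested compounds plus 3 SD, cut at about 21% in these data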;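 further: 0% = DMSO only wells and 100% = clavulanate BLA inhibitor control wells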
# TLR4 MyD88 comp: TLR4-MyD88 interaction inhibition in cells; 200,000 tested, 0.18% active; inhibition, % at 8.4 µM; O00206+Q99836; HeLa CL3-4 TLR4/MyD88 BLA complementation, FRET ratio; in the data active means inhibition above about 25%;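 further: 0% = vehicle and 100% = reference inhibitor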
# NOD2 RIPK2 PPI: blocks binding of human NOD2 to RIPK2. AID 624267. 360,000 tested, 0.38% active. CHO BLA complementation NOD2-RIPK2, CCF4 ratio. O43353. inhibition, % at 4.98 µM; in the data active means inhibition above about 21%;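 further: 0% = vehicle only and 100% = reference blocker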
# Target sequence (O43353 whole entry, looked up): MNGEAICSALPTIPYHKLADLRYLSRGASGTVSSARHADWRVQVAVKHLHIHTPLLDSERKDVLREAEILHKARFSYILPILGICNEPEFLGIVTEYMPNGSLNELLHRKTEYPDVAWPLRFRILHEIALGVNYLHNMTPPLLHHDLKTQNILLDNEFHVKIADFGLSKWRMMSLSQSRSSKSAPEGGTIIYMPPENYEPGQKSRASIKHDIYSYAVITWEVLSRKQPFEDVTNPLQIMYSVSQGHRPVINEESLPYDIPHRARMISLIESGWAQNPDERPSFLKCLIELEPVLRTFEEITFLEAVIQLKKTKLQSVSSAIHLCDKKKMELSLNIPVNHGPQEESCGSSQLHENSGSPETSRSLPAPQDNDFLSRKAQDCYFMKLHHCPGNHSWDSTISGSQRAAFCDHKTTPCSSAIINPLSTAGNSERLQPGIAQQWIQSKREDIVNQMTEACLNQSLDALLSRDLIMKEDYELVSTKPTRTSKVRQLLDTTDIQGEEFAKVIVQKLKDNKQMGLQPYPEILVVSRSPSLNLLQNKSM
# Myeloid diff MLP: myeloid differentiation induction; 360,000 tested, 1% active; ER-HoxA9 myeloid progenitors, lysozyme-GFP differentiation, flow cytometry; calls only at 10 µM;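 active means normalized GFP-positive differentiation at or above the plate's own cutoff, the solvent-only control mean plus 3 SD; inconclusive means no clear call, values can overlap the other calls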;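 further: cells exposed to compound for four days before flow analysis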
# The depositor's hits bear a star; i = inactive; ? = inconclusive; nt = not tested or not shown; + = active, no number. This is a sample that favours compounds with a hit; in the whole collection about 1.5% have one here.
SMILES,TLR9-MyD88 inh,TLR4 MyD88 comp,NOD2 RIPK2 PPI,Myeloid diff MLP
CCN(CC)C(=O)C1=C(C)N(Cc2ccc(F)cc2)C(=O)C(CC(=O)NCC2CCCCC2)C1 (stereo not given),7,nt,-4,i
Fc1ccc(-n2c(-c3ccco3)nc3nc4ccccc4nc32)cc1,6,-16,5,+
CCOc1ccc(NC(=O)CN(C)C(=O)c2cccc(S(=O)(=O)N3CCN(C)CC3)c2)cc1OCC,-4,nt,0,i
CCOC(=O)COn1c(=O)c[n+]([O-])c2ccccc21,7,-17,-3,+
N#Cc1c2c(c(=S)n(-c3ccccc3)c1N)CCCC2,-3,-1,-2,+
CCOc1ccc(OCc2ccc(C(=O)NC(C)(C)C)o2)cc1,2,nt,-6,i
ClCC1NCC(c2ccccc2Cl)c2c1[nH]c1ccccc21 (stereo not given),-1,7,5,+
CSc1ccccc1NC(=O)COc1ccccc1C,-8,2,8,+
O=C(Cc1c[nH]c2ccccc12)N1CCN(S(=O)(=O)c2ccc(Cl)cc2)CC1,8,nt,2,i
CCC(C)Sc1cc(-c2nc3cc(C)ccn3c2NC2CCCCC2)ccc1OC (stereo not given),7,nt,13,+
Cc1c(CC(=O)O)c(=O)oc2c(C)c(OCc3nn[nH]n3)ccc12,3,nt,5,+
CC(C)Cn1c(N)c(C(=O)NCC2CCCO2)c2nc3ccccc3nc21 (stereo not given),-10,-23,-5,+
CC(=O)/C=C1\OCc2cc(OCc3ccccc3)ccc21,nt,nt,-8,i
CCOC(=O)C1(CC2CC2)CCN(C(=O)c2ocnc2C)CC1,10,-9,-3,+
Clc1cccc(-c2nc3c4ccccc4ccn3c2CC2CCCCC2)c1,nt,nt,-3,i
Cn1c(N)c(C(=O)COC(=O)CNC(=O)c2ccccc2)c(=O)n(C)c1=O,8,nt,-5,i
CC(/C=N/NC(=O)CSc1nc(C)cc(C)n1)=C\c1ccccc1,-1,3,7,i
CC(=O)Nc1ccc(NS(=O)(=O)c2ccc3[nH]c(=O)[nH]c3c2)cc1,1,-5,-4,+
CC(Sc1nnc(Nc2ccccc2)s1)C(=O)Nc1nc(-c2ccccc2)cs1 (stereo not given),6,-12,8,+
Cc1ccc(F)cc1NC(=O)CSc1nc(Nc2ccccc2)nc(N2CCOCC2)n1,3,nt,-4,+
Cc1cccc(-c2cccc3nccn23)c1,nt,nt,1,i
COc1cc(OC)c(NC(=O)[C@@H]2CCC(=O)N2C2OC(=O)c3c2ccc(OC)c3OC)cc1Cl (stereo not given in full),-3,nt,-3,i
O=C(CCCCCn1c(=O)[nH]c2ccsc2c1=O)NCc1ccc2c(c1)OCO2,-1,-7,-4,i
O=C(Nc1ccccc1)Nc1nnc([C@@H]2C[C@H](O)[C@@H](CO)O2)s1,nt,nt,-14,i
CNC(=O)COC(=O)c1cc(SC)ccc1Cl,-1,1,6,+
SMILES,TLR9-MyD88 inh,TLR4 MyD88 comp,NOD2 RIPK2 PPI,Myeloid diff MLP
Cc1nc(C)c(C(=O)OCC(=O)Nc2ccccc2SCC#N)s1,-7,nt,-1,+
COc1ccccc1N1CCN(C(=O)c2ccc(Cl)c(S(=O)(=O)NCc3ccco3)c2)CC1,-2,5,-2,+
O=c1[nH]c2cc3ccccc3cc2nc1-c1nnnn1C1CCCC1,nt,nt,-11,+
O=C(O)c1ccc(C=C(c2nc3ccccc3s2)c2nc3ccccc3s2)cc1,1,3,7,i
CCOC(=O)Cc1csc(-n2sc3ccccc3c2=O)n1,-3,13,16,i
CC(C)(C)NC(=O)NC(=O)CN1CCCc2ccccc21,0,-3,7,+
CCCn1nc(-c2ccccc2)c2nc3ccccc3nc21,nt,16,nt,nt
COCCCNC(=O)CCCn1c(=O)c2ccccc2n(CC(=O)Nc2c(C)cc(C)cc2C)c1=O,0,-12,-7,+
CN(C)c1ccc(-n2cccc2/C=C/[N+](=O)[O-])cc1,0,7,15,i
COc1cc(C2C=C(c3cccs3)Nc3ncnn32)cc(OC)c1OC (stereo not given),65*,17,80*,i
Cc1cc(NC(=O)CSc2nnc(-c3ccncc3)n2C)n(-c2ccccc2)n1,-12,nt,3,+
Cc1ccccc1CNC(=O)c1[nH]c(C(F)(F)F)nc1-c1ccccc1,nt,nt,-7,i
CCOC(=O)C1=C(C)NC2=C(C(=O)CC(c3cccs3)C2)C1c1cccs1 (stereo not given),0,9,6,+
CC(C)NC(=O)C1(C)CSCC(=O)N1CCCN1CCOCC1 (stereo not given),nt,nt,2,i
COc1ccc(C2=Nc3ccccc3N(C(=O)c3ccc4ncccc4c3)C2C(=O)NC2CCCC2)cc1 (stereo not given),nt,nt,0,i
Cc1ccc(NC2=CC(=O)CC(C)(C)C2)c(N)c1,-7,-4,5,+
C[C@@H]1CN([C@@H](C)CO)C(=O)CCCn2nncc2CO[C@H]1CN(C)Cc1ccc2cccnc2c1,-8,nt,-5,i
FC(F)(F)C1=NNC(c2ccc3ccccc3c2)=NN1,3,nt,6,i
CCN1Cc2c(/C=C/c3ccccc3)nc3ccc(OC)cc3c2N(c2cccc(Cl)c2)C1,2,nt,-5,+
Cc1cccc(C)c1NC(=O)C(c1ccccc1)N1CCC(c2ccccc2)CC1 (stereo not given),nt,nt,-1,i
CC(C)(C)NC(=O)C(c1ccccc1F)n1c(=O)c(-c2ccccc2)nc2ccccc21 (stereo not given),nt,nt,12,i
CC(C)(C)NC(=O)C1C(c2ccccc2)=Nc2ccccc2N1C(=O)c1ccc(C(F)(F)F)cc1 (stereo not given),nt,nt,-15,i
OC(CNC1CCCCC1)CON=C1CCSc2c(Cl)cccc21 (stereo not given),7,nt,0,i
Cc1ccc(C(=O)N/C(=C\c2ccc(-c3ccc(Br)cc3)o2)C(=O)NCCCN(C)C)cc1,3,2,5,+
CCn1c(SCC(=O)N/N=C/c2ccc(C)o2)nnc1-c1ccc(C(C)(C)C)cc1,0,14,-3,+
SMILES,TLR9-MyD88 inh,TLR4 MyD88 comp,NOD2 RIPK2 PPI,Myeloid diff MLP
Cc1ccccc1-c1csc(C(O)c2ccc(F)c(F)c2)n1 (stereo not given),nt,nt,-4,i
COc1ccc2c(c1)[n+](=O)c(C(C)=O)c(C)n2[O-],2,0,1,i
O=c1[nH]c(=O)n([C@H]2C[C@H](O)[C@@H](CO)O2)cc1I,-4,nt,2,i
Cc1c(C(=O)NCc2ccc(C(C)C)cc2)sc(=O)n1Cc1ccc(S(=O)(=O)N(C)C)cc1,nt,nt,-7,+
CC1(C)C=C2C(=NN(c3ccccc3)C(N)=C2C#N)CO1,-5,nt,5,+
N#C/C(=N\Nc1ccc(S(=O)(=O)N2CCOCC2)cc1)C(N)=S,-2,nt,6,+

# Assay outcomes as filed in PubChem BioAssay.
